# Pf growth 96h: P. falciparum growth inhibition at 96 hour, primary screen for plastid delayed-death inhibitors; P. falciparum luciferase reporter growth, 96 h; Potency, µM (doses to about 28.7 µM), for the others: top-dose activity change, negative = inhibition, actives largely listed as inhibitors; hit rate 6.9% among 320,000; further: potency means the concentration at half of the fitted maximal effect
#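 Two parasite generations (96 h, 37 C, 5% CO2) of compound exposure in infected erythrocytes (0.05% parasitemia, 2% hematocrit). Luciferase-reporter P. falciparum; decreased luminescence indicates inhibited growth, aimed at apicoplast-acting delayed death.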
# HCV inhibitor: inhibitors of hepatitis C virus infection; Huh7.5.1 HCVcc-Cre infection, luciferase reporter, 44 h; Potency, µM (titrated, usually from 41.8 µM), inactives show top-dose activity change, negative = inhibition, usual class: inhibitors; hit rate 3.4% among 340,000; AID 651820; further: potency means the concentration at half of the fitted maximal effect
#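 Luciferase read-out (15 sec integration) after a 15 min room-temperature substrate step quantifies HCVcc-Cre infection. Cells, 1,000 per well, had compound added 4 h post-plating, then virus at ~0.5 moi, and were cultured 44 h.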
# MARV entry inh: inhibitors of Marburg virus binding or cell entry. Marburg virus pseudotyped entry inhibition, cell reporter. Potency, µM (titrated, usually from 37.8 µM), inactives show top-dose activity change, negative = inhibition, hits mostly inhibitors. hit rate 1.8% among 300,000. AID 540276; calls by dose curve; tested in HEK293 cells; further: potency means the concentration at half of the fitted maximal effect
# HCMV antiviral: human cytomegalovirus inhibition; AID 1259415; hit rate 4.5% among 410,000; HFF cells, HCMV-luciferase reporter, 72 h; stronger effect = lower value; activity change, negative = inhibition, % at 57.5 µM; in the data active means activity change below about -60%; inconclusive means no clear call, values can overlap the other calls; inactive means above about -39%
#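 Two compound doses tested in HFFs infected with HCMV-luciferase, MOI 1 PFU/cell, 72 h at 37C. Lysate luminescence read with OneGlo; data normalized against buffer-only and 10uM Salinomycin inhibitor controls.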
# Lassa entry inh: Lassa virus entry inhibition. Lassa virus pseudotype entry inhibition, cell reporter. Potency, µM (titrated, usually from 37.9 µM), without a hit: top-dose activity change, negative = inhibition, hits mostly inhibitors. hit rate 1.2% among 300,000; calls by dose curve; tested in HEK293 cells; further: potency means the concentration at half of the fitted maximal effect; nearly all actives have a fitted effect of over 50% in size
# Pf growth 48h: P. falciparum growth inhibition at 48 hours (one generation). Potency, µM (titrated, usually from 28.7 µM), for the others: top-dose activity change, negative = inhibition, most hits filed as inhibitors. hit rate 5.9% among 310,000. P. falciparum luciferase growth in erythrocytes, 48 h. AID 504832; further: potency means the concentration at half of the fitted maximal effect
#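 A one-generation exposure of luciferase-tagged malaria parasites in RPMI 1640/Albumax erythrocyte culture, 37 C and 5% CO2. Inhibition is inferred from decreased luminescence after adding detection reagent.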
# An asterisk follows results filed as active; ? = inconclusive; . = no result given; + = active, no number; [ ] = remark or other dose. A selection: hits, their analogues and other compounds. The true share with any hit is near 14%. Unless noted, the call rests on the fitted dose curve; in most records, active means well fitted inhibition curve with a large enough effect; inconclusive means small, poorly fitted or top-dose-only effect, or another doubt; inactive means no such curve, though single readings can be large or run the other way. On the % scale 0 is the no-effect control and ±100 the full control effect.
SMILES,Pf growth 96h,HCV inhibitor,MARV entry inh,HCMV antiviral,Lassa entry inh,Pf growth 48h
COc1ccc(-c2csc(NC3CCCCC3)n2)c(OC)c1,?,?,9%[46.1 µM],-36,5%,9.3µM*
CCOC(=O)c1c(C)nn(-c2ccc(NC(=O)c3cccs3)cc2)c1C,3.3µM*,?,?,-35,?,15µM*
COc1ccc(NC(=O)CSc2nc3ccccc3c3nc4ccccc4n23)cc1,?,?,?,21,-18%,19%
CCC(CO)Nc1ncnc2c1cnn2-c1ccc(Cl)cc1 (stereo not drawn),249%,-8%,.,70,.,.
Cc1cc(C)n(-c2nc3ccccc3nc2Nc2ccc3[nH]c(=O)[nH]c3c2)n1,.,11µM*,-18%,-14,7%,-11%
COc1ccc(Nc2nc(-c3cccs3)nc3ccccc23)cc1,0%,4.5µM*,?,-102*,-22%,-14%
O=C(NNC(=S)NC(=O)c1ccccc1)c1ccc([N+](=O)[O-])cc1,?,-23%,.,22,.,13%
CCCCNc1nc(Nc2ccc(C)c(Cl)c2)c2cnn(C)c2n1,55%,13µM*,.,1,.,?
COc1ccc2[nH]c(C)c(CCNS(=O)(=O)c3cc(F)ccc3OC)c2c1,.,.,?,-1,4%[46.1 µM],.
CCC(C)(C)n1nnnc1CN1CCC(NC(=O)c2ccccc2C)CC1,27%,-9%,4%[46.1 µM],-4,4%,-27%
Cc1cc(C)cc(N2CCCn3c2nc2c3c(=O)n(CC(=O)OCc3ccccc3)c(=O)n2C)c1,15%,?,?,38,?,?
COc1ccc(CNC(=O)CC(c2ccc(OC)c(OC)c2)N2Cc3ccccc3C2=O)cc1 (stereo not drawn),.,.,.,-9,-5%[46.1 µM],.
O=C(COC(=O)C1CC2CCCC(C1)C2=O)NC1CCCCC1 (stereo not drawn),-21%,1%,-4%,15,.,3%
CCCn1c(=N)n(CC(=O)OCC)c2ccccc21,.,12%,-1%,-16,2%,-5%
CNC(=S)N1N=C(c2ccc(Br)cc2)CC1c1ccc(OC)cc1 (stereo not drawn),10µM*,10µM*,?,-13,?,-27%
O=C(NCc1ccc(Cl)cc1)NC1COc2ccccc2C1 (stereo not drawn),.,.,.,-10,-1%[46.1 µM],.
O=C(c1cc2ccc3cccnc3c2[nH]1)N1CCCCC1,.,.,.,-67*,5%[46.1 µM],.
CCOc1ccc(Cl)cc1-c1cc(C(=O)NCCc2ccncc2)[nH]n1,.,.,.,6,.,.
O=C(NNC(=S)NCc1ccccc1)c1cccnc1,2.1µM*,13%,.,72,.,?
C#CCSc1nc(-c2ccccc2)cc(-c2ccccc2)c1C#N,.,.,-11%[46.1 µM],-17,-1%[46.1 µM],.
CCN(Cc1ccccc1)C(c1cc2cc(C)ccc2[nH]c1=O)c1nnnn1CCOC (stereo not drawn),12µM*,-1%,?,-28,-16%,?
CCN1CCN(c2nc3ccccn3c(=O)c2C=O)CC1,26%,12%,.,38,.,16%
CN(C)CCNC(=O)c1onc(CSc2ccc(F)cc2)c1C(=O)NCCN(C)C,3%,?,.,?,.,13µM*
CCOC(=O)c1ccc(NC(=S)N2CCSC2c2c(F)cc(F)cc2F)cc1 (stereo not drawn),-20%,-4%,-11%,-34,?,?
CCc1ccc(NC(=O)CSC2=Nc3ccccc3C3=NC(CC(=O)NCc4ccc5c(c4)OCO5)C(=O)N23)cc1 (stereo not drawn),.,.,.,51,12%[46.1 µM],.
CCOc1ccc(NC(=O)CN2C(=O)CSc3ccc(S(=O)(=O)N4CCCC4)cc32)cc1,?,?,.,+,.,-9%
COc1ccc(CCN2C(=O)c3ccccc3C2c2nnnn2Cc2ccccc2)cc1OC (stereo not drawn),.,.,.,-16,.,.
